# Experiments:
# Experiment in all cases: PBM binding z-score (relative to random genomic background probes); higher = stronger binding; sequences stand for … in GC…GCGATTGACAGCGTAGAATGAAGG
# [1] = tested on: PPARg:RXRa DBDmut IVT, anti-RXR (DBD mutation: RXRa K156A/R161A, NR concentration 270 nM, RXRa partner concentration 90 nM)
# Outline: (§1)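 Binding z-scores were set against random background probes. The data came from custom Agilent 4×180K protein-binding microarrays carrying double-stranded probes with 34-nt variable regions, incubated 1 h with ligand-free nuclear receptor dimers. Partner-specific antibodies detected binding, and scanned fluorescence was regression-normalized.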
# [2] = tested on: PPARg:RXRa IVT, anti-PPARg (NR concentration 270 nM, RXRa partner concentration 90 nM)
# Outline: as §1
# [3] = tested on: PPARg DBDmut:RXRa IVT, anti-PPARg (DBD mutation: PPARg1 K132A/R137A, NR concentration 270 nM, RXRa partner concentration 90 nM)
# Outline: as §1
# [4] = tested on: PPARg DBDmut IVT, anti-PPARg (DBD mutation: PPARg1 K132A/R137A, NR concentration 270 nM)
# Outline: as §1
# [5] = tested on: PPARg homodimer (NR concentration 180 nM)
# Outline: as §1
# [6] = tested on: PXR:RXRa (NR concentration 270 nM, RXRa partner concentration 90 nM)
# Outline: as §1
# [7] = tested on: PXR homodimer (NR concentration 270 nM)
# Outline: as §1
# [8] = tested on: RARa:RXR (NR concentration 270 nM, RXRa partner concentration 90 nM)
# Outline: as §1
# [9] = tested on: RARa homodimer (NR concentration 270 nM)
# Outline: as §1
# [10] = tested on: RARb:RXRa (NR concentration 270 nM, RXRa partner concentration 90 nM)
# Outline: as §1
# [11] = tested on: RARb homodimer (NR concentration 270 nM)
# Outline: as §1
# [12] = tested on: RARg:RXRa (NR concentration 270 nM, RXRa partner concentration 90 nM)
# Outline: as §1
# [13] = tested on: RARg homodimer (NR concentration 270 nM)
# Outline: as §1
# [14] = tested on: RXRa DBDmut IVT, anti-RXR (DBD mutation: RXRa K156A/R161A, NR concentration 90 nM)
# Outline: as §1
# [15] = tested on: RXRa homodimer (NR concentration 180 nM)
# Outline: as §1
# [16] = tested on: THRa:RXRa (NR concentration 90 nM, RXRa partner concentration 90 nM)
# Outline: as §1
# [17] = tested on: THRa homodimer (NR concentration 90 nM)
# Outline: as §1
# [18] = tested on: VDR homodimer (NR concentration 270 nM)
# Outline: as §1
Sequence,PBM binding z-score [1],PBM binding z-score [2],PBM binding z-score [3],PBM binding z-score [4],PBM binding z-score [5],PBM binding z-score [6],PBM binding z-score [7],PBM binding z-score [8],PBM binding z-score [9],PBM binding z-score [10],PBM binding z-score [11],PBM binding z-score [12],PBM binding z-score [13],PBM binding z-score [14],PBM binding z-score [15],PBM binding z-score [16],PBM binding z-score [17],PBM binding z-score [18]
CGTTAAAGTTCAACTAAGGTAACGTAAAGCACGC,0.607,1.7,1.25,1.18,2.84,5.26,3.31,3.9,1.26,5.17,4.09,5.55,6.33,4.8,4.25,5.26,1.68,3.94
TGAATGAGGTTATAAGATCAGTGAACGTTGCAAA,1.21,1.6,1.17,0.745,0.394,0.814,0.0458,1.62,0.171,1.25,0.307,1.49,0.953,0.773,1.95,1.69,0.0121,0.482
ATATGTAGGTTAAGGGTCATTCAAGTTGGTTCGC,7.49,7.7,1.56,1.82,3.15,5.92,1.73,5.73,1.9,3.79,4.23,4.98,4.09,1.9,6.39,4.2,1.78,3.88
AGAATTAGGTTACCAAAGATCAGGGAAACGCTTG,6.61,6.16,1.54,0.973,1.54,0.000566,0.073,0.336,1,1.25,0.444,0.812,0.884,0.172,0.88,1.12,0.308,-0.053
ATCTCTACGTAAAAGTTCAGTGAATCCCGAGGAT,-0.177,0.157,1.69,2.47,0.954,1.69,1.8,0.802,1.16,2.35,2.42,1.57,2,0.755,0.831,0.591,0.154,1.5
CCAGACACGTGAAAGGTAACTCAGTCTGGTACGC,-0.261,-0.369,-0.212,-0.126,-0.0268,-0.338,-0.312,-0.206,0.0098,0.231,-0.128,-0.098,0.0725,0.166,0.263,0.166,-0.268,-0.17
AATACAGGGTTACTAGGCCAGAGTAGGTACGAAT,2.82,4.59,1.84,1.12,1.19,0.457,0.173,0.852,0.718,1.38,0.925,1.24,0.893,0.264,1.57,1.07,0.206,0.675
CCAGACAGGTGAGAAGGTCACTCAGCCTCGATTA,1.76,2.14,-0.281,-1.25,3.61,3.25,1.11,4.09,2.83,3.58,4.12,4.65,3.85,0.8,3.76,2.46,0.916,1.36
CCGAGTAGGTTATGGGGCATACAGGCAACGGTGA,2.66,3.61,0.382,0.114,1.1,-0.123,-0.0326,-0.237,0.493,0.987,0.844,0.575,0.725,-0.471,0.691,0.28,-0.0646,0.0894
ATCGAAAGTTCGAAGGTGAGTATACCCACCCGAA,0.0334,0.537,0.525,0.231,0.595,1.16,-0.00599,1.67,-0.2,2.07,0.995,1.82,1.51,1.94,2,0.601,-0.388,1.07
ACTAGCAGGCCAAGTTTGGGTAACTCAAACAAAG,0.555,0.362,-0.71,-1.1,-0.788,-0.378,-0.687,-0.383,-0.573,0.143,-0.346,-0.166,0.104,-0.417,-0.603,0.525,-0.513,-0.292
CCGATTGGGGCAGAAAGGTTACCATACCATCCGG,0.436,1.14,-1.01,-0.679,0.221,1.24,-0.318,1.66,-0.348,1.88,2.03,1.61,1.25,-0.405,1.75,0.945,-0.567,-0.225
TCTAGTTGGTCACGGTGGTCACACACGACGGGTA,2.21,3.35,1.54,0.923,0.94,0.537,-0.191,0.741,-0.155,1.93,1.58,1.53,1.77,0.312,0.842,0.234,0.0512,-0.372
TCTATTAGTTGATTAGGGCAAGCGAAACAGCGGA,1.88,1.33,0.35,0.93,0.455,0.314,0.381,0.428,1.01,0.893,0.589,0.429,0.466,0.689,0.305,0.409,0.23,0.398
TAGCCTAGATCATGCGGGCCAGTATAGTGTCGGC,0.553,0.672,-0.852,-1.76,-1.53,-1.41,-1.04,-1.57,-0.691,-1.2,-1.16,-0.937,-0.627,-1,-0.796,-1.05,-1.46,-1.14

# From the supplement of paper PMC6555819
